This note sets out measurements from ChEMBL document CHEMBL1961873, “Compounds: GSK PKIS; Assays: Nanosyn kinase panel” (2012).

The target in test [1] is T1, Inhibitor of nuclear factor kappa-B kinase subunit epsilon (Homo sapiens) (UniProt Q14164).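 Note: reported values are averaged percent inhibition figures against human IKKε.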
T1 sequence (whole entry): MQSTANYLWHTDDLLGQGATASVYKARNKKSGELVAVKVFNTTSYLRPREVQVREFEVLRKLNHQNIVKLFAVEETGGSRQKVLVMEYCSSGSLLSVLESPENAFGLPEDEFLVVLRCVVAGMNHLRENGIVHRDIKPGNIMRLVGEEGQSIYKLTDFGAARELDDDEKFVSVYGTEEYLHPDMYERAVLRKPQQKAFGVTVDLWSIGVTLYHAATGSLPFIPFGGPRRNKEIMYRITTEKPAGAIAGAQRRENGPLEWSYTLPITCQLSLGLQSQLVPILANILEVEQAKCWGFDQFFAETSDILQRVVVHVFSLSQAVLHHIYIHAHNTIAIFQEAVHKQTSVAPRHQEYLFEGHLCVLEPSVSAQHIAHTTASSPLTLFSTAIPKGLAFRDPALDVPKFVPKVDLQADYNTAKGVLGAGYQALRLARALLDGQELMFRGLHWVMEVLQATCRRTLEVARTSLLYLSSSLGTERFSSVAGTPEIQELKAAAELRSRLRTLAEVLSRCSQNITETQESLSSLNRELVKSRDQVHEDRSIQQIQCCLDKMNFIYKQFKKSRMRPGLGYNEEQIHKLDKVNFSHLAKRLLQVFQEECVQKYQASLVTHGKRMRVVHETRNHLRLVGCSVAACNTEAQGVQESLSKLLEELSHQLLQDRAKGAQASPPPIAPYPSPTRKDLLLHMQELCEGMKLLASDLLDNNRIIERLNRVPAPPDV
Particulars: at 1 µM.

Test [2] concerns the target T2, Serine/threonine-protein kinase Nek1 (Homo sapiens) (UniProt Q96PY6).
T2 sequence (whole entry): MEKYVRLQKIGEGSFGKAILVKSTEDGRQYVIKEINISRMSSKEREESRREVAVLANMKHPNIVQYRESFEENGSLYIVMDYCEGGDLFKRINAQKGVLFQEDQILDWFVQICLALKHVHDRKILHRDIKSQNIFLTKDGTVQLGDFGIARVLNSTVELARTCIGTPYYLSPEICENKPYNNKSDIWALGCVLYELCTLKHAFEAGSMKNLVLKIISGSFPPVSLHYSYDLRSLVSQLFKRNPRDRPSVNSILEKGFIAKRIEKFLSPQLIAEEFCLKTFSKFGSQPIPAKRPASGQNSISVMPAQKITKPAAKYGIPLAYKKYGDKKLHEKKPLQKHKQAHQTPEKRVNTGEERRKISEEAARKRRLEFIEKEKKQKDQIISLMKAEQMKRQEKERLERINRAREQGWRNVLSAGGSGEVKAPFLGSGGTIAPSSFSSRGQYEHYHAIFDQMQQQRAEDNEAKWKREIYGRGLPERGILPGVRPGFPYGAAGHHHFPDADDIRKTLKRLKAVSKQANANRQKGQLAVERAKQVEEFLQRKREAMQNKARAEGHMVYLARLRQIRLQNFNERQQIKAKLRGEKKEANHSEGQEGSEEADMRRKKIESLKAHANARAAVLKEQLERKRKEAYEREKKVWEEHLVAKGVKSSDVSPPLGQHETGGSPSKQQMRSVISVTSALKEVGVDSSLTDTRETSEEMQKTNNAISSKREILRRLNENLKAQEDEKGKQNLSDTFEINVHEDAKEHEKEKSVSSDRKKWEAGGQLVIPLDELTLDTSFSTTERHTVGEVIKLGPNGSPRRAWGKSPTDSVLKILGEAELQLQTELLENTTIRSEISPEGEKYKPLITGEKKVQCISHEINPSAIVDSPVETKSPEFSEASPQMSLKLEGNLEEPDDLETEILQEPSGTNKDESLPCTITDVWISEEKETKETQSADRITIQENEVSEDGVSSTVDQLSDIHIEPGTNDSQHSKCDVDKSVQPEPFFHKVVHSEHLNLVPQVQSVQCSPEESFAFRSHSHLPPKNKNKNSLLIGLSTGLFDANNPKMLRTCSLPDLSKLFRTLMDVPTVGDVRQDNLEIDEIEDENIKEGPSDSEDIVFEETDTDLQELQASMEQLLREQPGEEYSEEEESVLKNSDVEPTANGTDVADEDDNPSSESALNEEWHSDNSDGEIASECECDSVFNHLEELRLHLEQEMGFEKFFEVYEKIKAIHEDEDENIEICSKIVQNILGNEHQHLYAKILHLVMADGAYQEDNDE
Conditions: at 0.1 µM.

The target in test [3] is T2, Serine/threonine-protein kinase Nek1 (Homo sapiens). Conditions: at 1 µM.
Test [4] concerns the target T3, Serine/threonine-protein kinase Nek2 (Homo sapiens) (UniProt P51955).
T3 sequence (whole entry): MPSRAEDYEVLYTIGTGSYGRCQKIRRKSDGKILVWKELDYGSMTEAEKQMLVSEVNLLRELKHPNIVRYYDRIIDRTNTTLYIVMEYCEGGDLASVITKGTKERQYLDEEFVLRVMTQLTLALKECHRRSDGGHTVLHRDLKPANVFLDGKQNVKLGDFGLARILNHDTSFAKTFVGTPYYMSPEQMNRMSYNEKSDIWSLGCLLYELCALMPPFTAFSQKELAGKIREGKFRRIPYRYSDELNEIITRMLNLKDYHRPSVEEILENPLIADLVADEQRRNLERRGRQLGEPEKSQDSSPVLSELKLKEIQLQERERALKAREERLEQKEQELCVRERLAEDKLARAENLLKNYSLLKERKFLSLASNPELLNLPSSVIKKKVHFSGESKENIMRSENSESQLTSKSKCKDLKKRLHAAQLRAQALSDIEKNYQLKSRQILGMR
Particulars: at 0.1 µM.

In test [5] the target is T3, Serine/threonine-protein kinase Nek2 (Homo sapiens). Particulars: at 1 µM.
For test [6], the target named is Serine/threonine-protein kinase Nek6 (Homo sapiens) (UniProt Q9HC98). Conditions: at 0.1 µM.
For test [7] the target is unchanged. Conditions: at 1 µM.
The target of test [8] is Serine/threonine-protein kinase Nek7 (Homo sapiens) (UniProt Q8TDX7). Particulars: at 0.1 µM.
Test [9] shares this target. Particulars: at 1 µM.
In test [10] the target is T4, Serine/threonine-protein kinase Nek9 (Homo sapiens) (UniProt Q8TD19).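 Note: reported value is the mean percent inhibition of NEK9.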
T4 sequence (whole entry): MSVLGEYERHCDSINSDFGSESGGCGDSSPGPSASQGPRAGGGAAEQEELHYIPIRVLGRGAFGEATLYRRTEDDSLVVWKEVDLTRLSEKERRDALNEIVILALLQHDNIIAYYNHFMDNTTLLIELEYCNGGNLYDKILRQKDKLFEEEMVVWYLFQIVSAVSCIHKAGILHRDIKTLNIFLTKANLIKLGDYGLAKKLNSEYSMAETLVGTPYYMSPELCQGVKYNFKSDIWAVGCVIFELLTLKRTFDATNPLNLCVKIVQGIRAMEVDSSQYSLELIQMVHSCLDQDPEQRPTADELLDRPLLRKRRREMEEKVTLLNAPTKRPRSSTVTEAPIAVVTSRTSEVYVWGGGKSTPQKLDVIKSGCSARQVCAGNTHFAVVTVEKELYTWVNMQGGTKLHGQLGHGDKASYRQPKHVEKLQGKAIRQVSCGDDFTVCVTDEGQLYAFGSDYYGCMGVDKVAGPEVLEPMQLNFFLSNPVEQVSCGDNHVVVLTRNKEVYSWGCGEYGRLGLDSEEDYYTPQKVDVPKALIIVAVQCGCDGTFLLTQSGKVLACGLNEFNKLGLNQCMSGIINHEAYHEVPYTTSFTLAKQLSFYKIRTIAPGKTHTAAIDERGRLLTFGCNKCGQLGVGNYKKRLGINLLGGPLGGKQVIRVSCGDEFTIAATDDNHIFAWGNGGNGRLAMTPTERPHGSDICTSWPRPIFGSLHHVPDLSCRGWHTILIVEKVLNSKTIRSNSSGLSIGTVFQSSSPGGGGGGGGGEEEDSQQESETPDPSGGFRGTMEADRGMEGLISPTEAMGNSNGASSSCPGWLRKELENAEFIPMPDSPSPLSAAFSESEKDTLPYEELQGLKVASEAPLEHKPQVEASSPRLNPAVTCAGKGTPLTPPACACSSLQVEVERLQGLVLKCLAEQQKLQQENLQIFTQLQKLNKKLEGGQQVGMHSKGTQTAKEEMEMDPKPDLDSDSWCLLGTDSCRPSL
Conditions: at 0.1 µM.

SMILES strings stand for the structures.

Sequence of Serine/threonine-protein kinase Nek7 (Homo sapiens) (Q8TDX7 whole entry, looked up): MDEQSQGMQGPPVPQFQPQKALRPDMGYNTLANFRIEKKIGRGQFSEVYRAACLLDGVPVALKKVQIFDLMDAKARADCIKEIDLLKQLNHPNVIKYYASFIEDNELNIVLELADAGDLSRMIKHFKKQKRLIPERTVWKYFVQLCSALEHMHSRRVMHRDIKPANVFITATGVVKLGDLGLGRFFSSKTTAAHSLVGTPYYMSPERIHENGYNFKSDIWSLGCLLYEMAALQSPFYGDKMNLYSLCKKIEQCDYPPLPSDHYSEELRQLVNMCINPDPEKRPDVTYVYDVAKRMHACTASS
Sequence of Serine/threonine-protein kinase Nek6 (Homo sapiens) (Q9HC98 whole entry): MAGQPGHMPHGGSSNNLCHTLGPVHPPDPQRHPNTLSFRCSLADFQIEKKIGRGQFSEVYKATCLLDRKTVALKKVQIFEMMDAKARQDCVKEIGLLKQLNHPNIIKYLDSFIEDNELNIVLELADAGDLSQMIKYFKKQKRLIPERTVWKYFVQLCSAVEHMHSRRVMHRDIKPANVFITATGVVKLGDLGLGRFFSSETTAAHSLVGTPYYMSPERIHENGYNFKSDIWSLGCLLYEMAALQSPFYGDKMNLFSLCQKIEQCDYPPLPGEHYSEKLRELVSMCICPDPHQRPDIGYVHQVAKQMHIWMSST

As usually defined, the inhibition is the relative decrease from the control value, in per cent. For `CCn1c(-c2nonc2N)nc2c(C#CC(C)(C)O)nc(OCCNC)cc21`, the inhibition in test [1] came out at 46.6%; in test [2], 1.96%; in [3], 2.74%; in test [4], 5.33%; in test [5], 2.6%; in [6], 2.62%. For the same compound, the inhibition came to 1.71% in test [7], 4.06% in test [8], 9.15% in [9] and 7.21% in test [10].

`Nc1ccc(C#Cc2cncnc2Nc2ccc(OCc3cccc(F)c3)c(Cl)c2)cc1`: the inhibition in test [1] amounted to 4.07%; in [2], 3.38%; in test [3], 2.7%; in [4] it was 3.5%; in test [5] it was 3.39%; in [6] it was 2.73%. The inhibition was 0.63% in test [7], 1.31% in [8], 1.32% in test [9] and 3.62% in test [10].

Turning to `COc1ccc(-c2nn3ncccc3c2-c2ccnc(Nc3cccc(C(F)(F)F)c3)n2)cc1`, the inhibition in test [1] is 4.37%; in test [2], 1.37%; in [3], 0.9%; in [4] it was 4.06%; in test [5] it was 1.46%; in test [6], -1.61%. Further, the inhibition came out at 1.08% in test [7], 1.12% in test [8], 2.05% in test [9] and 6.48% in test [10].

Take `CC(C)c1ccc2c(c1)NC(=O)/C2=N/Nc1ccc(S(N)(=O)=O)cc1`: the inhibition in test [1] is -1.41%; in test [2], 0.8%; in test [3] it was -0.15%; in test [4] it was 1.08%; in test [5], 0.29%; in [6], 1.12%. The inhibition in test [7] was 2.08%; in [8], -0.24%; in test [9], 1.29%; in test [10], 2.87%.

For the compound `CS(=O)(=O)CCNCc1nc(-c2ccc3ncnc(Nc4ccc(OCc5cccc(C(F)(F)F)c5)cc4)c3c2)cs1`, the inhibition is 2.82% in test [1]; 1.67% in [2]; 3.9% in test [3]; 2.86% in test [4]; 0.5% in [5]; -0.59% in test [6]. Further, the inhibition in test [7] came out at 2.66%; in test [8] it was 1.6%; in test [9] it was 5.52%; in test [10], 3.06%.

With `CN(C)C(=O)O[C@@H]1CN[C@@H](C#Cc2cc3ncnc(Nc4ccc(OCc5cccc(F)c5)c(Cl)c4)c3s2)C1`, the inhibition in [1] is -2.71%; in [2], 1.22%; in test [3] it was 0.34%; in test [4] it was 2%; in test [5] it was 2.88%; in [6] it was 0.28%. Further, the inhibition in test [7] is -0.53%; in [8], 3.24%; in [9], 2.3%; in test [10], 0.42%.

Take `Cc1cc(Cl)cc2c1NC(=O)C2=NNc1ccc(S(N)(=O)=O)cc1`: the inhibition in [1] worked out at 6.95%; in test [2], 1.58%; in test [3], 2.35%; in test [4] it was 2.49%; in test [5], 2.54%; in test [6], 0.31%. Also, the inhibition came to 1.33% in test [7], 1.91% in [8], 1.96% in test [9] and 3.08% in [10].

Take `COc1cccc(-n2ncc3c(N/N=C/c4ccc(C)cc4)ncnc32)c1`: the inhibition worked out at 6.9% in [1]; 5.55% in [2]; 9.78% in [3]; 8.39% in test [4]; 10.7% in test [5]; 3.25% in [6]. For the same compound, the inhibition in test [7] is 3.08%; in test [8] it was 4.05%; in test [9], 10.1%; in test [10] it was 9.27%.

Regarding `OCc1ccc(-c2nc(-c3ccccn3)c(-c3ccc4c(c3)OCO4)[nH]2)cc1`, the inhibition was found to be 5.41% in test [1]; 2.17% in test [2]; 2.95% in test [3]; 5.76% in [4]; 4.54% in test [5]; 2.18% in [6]. Besides, the inhibition amounted to 0.25% in test [7], 3.26% in test [8], 2.28% in [9] and 5.12% in test [10].
